This is an account of results in ChEMBL document CHEMBL4513216, “Probing the Open Global Health Chemical Diversity Library for Multistage-Active Starting Points for Next-Generation Antimalarials” (ACS Infect Dis, 2020).

In all, about 69,000 compounds went through this assay and about 8,600 (12%) showed an effect of 50% or more. The list comes from a sample in which strong results are over-represented; it also holds similar structures and randomly drawn compounds.

In the experiment the test system is Plasmodium berghei. Description: Screen against P. berghei liver stage (PbLuc), transformed with Luciferase, at 10uM. In kind it is functional, HepG2. As to conditions: tested at 10 uM.
In the case of `O=C(NCCNc1ccc(C(F)(F)F)cn1)c1ccc(Cl)cc1F`, the INHIBITION is recorded as 29.4%.
To `CC(C)Nc1ncnc2c1CCN(C(=O)c1ccccc1F)CC2` belongs 32.2%; to `CCc1nc(CN(C)CC(=O)NC(C)C)cs1`, 14.8%; to `NC(=O)C1CCCN(c2ccc(CNC(=O)c3cc[nH]n3)cc2)C1` (stereo not given), -25.8%.
To `c1ccc(-c2nccc(N3CCc4c(ncn4C4CC4)C3)n2)cc1` belongs 40.9%.
Then `CS(=O)(=O)N1CCC2(CC1)NCCn1c(-c3ccccc3)cnc12`, with -0.554%; and `N#Cc1cccc(C(=O)N2CCN(c3ncccn3)CC2)c1`, with 62.1%.
Take `Fc1ccc(C2(CNC3=NCCCN3)CCC2)cc1`: the INHIBITION came to -20.3%.
To `O=C(O)c1nnn(-c2cccc(C(F)(F)F)c2)c1C1CC1` belongs 12.9%; to `CCc1cc(=O)n(CC(=O)N2CCCC2)c(-c2ccccc2)n1`, 4.35%.
To `CC(C)N1CCCn2nc(C(=O)NCCc3ccccn3)cc2C1` belongs 57.2%; to `CC(C)Cc1cc(C(=O)NCC(O)CN2CCCCCC2)on1` (stereo not given), -8.47%.
To `O=C(COc1cccc2c1CCC2=O)NCC(F)(F)F` belongs 20%; to `CN(C(=O)CCc1nc(C2CC2)no1)c1cc(C#N)c2ccccc2n1`, 23.1%.
For `c1ccc(-c2ncn(CCCN3CCOCC3)c2-c2ccncc2)cc1`, the INHIBITION turned out to be 55.4%.
To `OCc1c(Cl)ncn1-c1ccc(F)cc1` belongs 52.8%; to `CSc1ccc(S(=O)(=O)N2CCCCC2CCNC(C)=O)cc1` (stereo not given), 11.8%.
To `CC(C)[C@H]1CN(CCCO)C[C@@H]1NC(=O)CCC(F)(F)F` belongs 20.2%; to `CCc1nc(CN(C)C2CCN(CCc3cccs3)C2)no1` (stereo not given), -79.1%; to `CC(=O)N1CCO[C@@H]2CN(C(=O)c3ccc4ncccc4c3)CC[C@@H]2C1`, 49.1%.
Then `Cc1cc(CNC(=O)N2CCN(c3ccccc3)CC2)no1`, with 14.2%; and `O=C(c1cccnc1)N1CCC(c2nc(O)cc(-c3ccncc3)n2)C1` (stereo not given), with 1.5%; and `CCc1cc(N[C@@H]2CC[C@@H](N)C2)n2nc(C)c(C)c2n1`, with -42.8%.
For `CC(C)OCc1ccc(CNc2cncc(-n3cccn3)n2)cc1`, the INHIBITION is 80.6%.
To `CCC(C)(C)NC(=O)CSCc1ccc(S(=O)(=O)N(C)C)o1` belongs 3.73%.
